Targets with a hit are over-represented here; the source holds about 8,800 in all. About 0.5% of all pairs of compound and target were hits. Unmarked numbers belong to inactive results.
Tests used:
Test in all cases: log2 fold change, soluble protein after heating vs DMSO (PISA); higher = thermal stabilisation; K562 lysate, 10 uM; active = over 0.2 and 3.5 SD of the protein, either way, in both replicates (recomputed)
[1] = compound: CC[C@@H]1C(=O)N(C)c2cnc(Nc3ccc(C(=O)NC4CCN(C)CC4)cc3OC)nc2N1C1CCCC1
In short: (§1)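 Log-two fold change in thermal stability relative to solvent controls is reported from duplicates. For each sample, crude K562 extract from dounce-homogenised pellets in PBS pH 7.4 with 1 mM MgCl2, at 1 mg/mL protein, was treated with 10 μM compound for 30 min. Aliquots heated for 3 min across 48°C-58°C were pooled, brought to 0.5% NP-40 at 4°C and cleared at 21,000xg for 90 min. The supernatant was quantified by TMTpro 16plex LC-MS/MS with channel sums equalised.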

vemurafenib = compound: CCCS(=O)(=O)Nc1ccc(F)c(C(=O)c2c[nH]c3ncc(-c4ccc(Cl)cc4)cc23)c1F [vemurafenib]
In short: as §1

[2] = compound: CCCS(=O)(=O)Nc1ccc(F)c(C(=O)c2c[nH]c3ncc(Cl)cc23)c1F
In short: as §1

barasertib = compound: CCN(CCCOc1ccc2c(Nc3cc(CC(=O)Nc4cccc(F)c4)[nH]n3)ncnc2c1)CCOP(=O)(O)O [barasertib]
In short: as §1

volasertib = compound: CC[C@@H]1C(=O)N(C)c2cnc(Nc3ccc(C(=O)N[C@H]4CC[C@H](N5CCN(CC6CC6)CC5)CC4)cc3OC)nc2N1C(C)C [volasertib]
In short: as §1

[3] = compound: CCn1cc(-c2ccnc3[nH]c(-c4cccc(CN(C)C)c4)cc23)c(-c2ccc(NC(=O)N(C)C)cc2)n1
In short: as §1

[4] = compound: CN1CCC(CNc2ccc3ncc(-c4cccc(OC(F)(F)F)c4)n3n2)CC1
In short: as §1

sotrastaurin = compound: CN1CCN(c2nc(C3=C(c4c[nH]c5ccccc45)C(=O)NC3=O)c3ccccc3n2)CC1 [sotrastaurin]
In short: as §1

[5] = compound: CCn1c(C(=O)N(C2CC2)C2CC2)cc2c3c(ncn3C)c(Nc3cc(C)n(C)n3)nc21
In short: as §1

saracatinib = compound: CN1CCN(CCOc2cc(OC3CCOCC3)c3c(Nc4c(Cl)ccc5c4OCO5)ncnc3c2)CC1 [saracatinib]
In short: as §1

Sequence of UniProt Q8TEW8 (Q8TEW8 whole entry, looked up): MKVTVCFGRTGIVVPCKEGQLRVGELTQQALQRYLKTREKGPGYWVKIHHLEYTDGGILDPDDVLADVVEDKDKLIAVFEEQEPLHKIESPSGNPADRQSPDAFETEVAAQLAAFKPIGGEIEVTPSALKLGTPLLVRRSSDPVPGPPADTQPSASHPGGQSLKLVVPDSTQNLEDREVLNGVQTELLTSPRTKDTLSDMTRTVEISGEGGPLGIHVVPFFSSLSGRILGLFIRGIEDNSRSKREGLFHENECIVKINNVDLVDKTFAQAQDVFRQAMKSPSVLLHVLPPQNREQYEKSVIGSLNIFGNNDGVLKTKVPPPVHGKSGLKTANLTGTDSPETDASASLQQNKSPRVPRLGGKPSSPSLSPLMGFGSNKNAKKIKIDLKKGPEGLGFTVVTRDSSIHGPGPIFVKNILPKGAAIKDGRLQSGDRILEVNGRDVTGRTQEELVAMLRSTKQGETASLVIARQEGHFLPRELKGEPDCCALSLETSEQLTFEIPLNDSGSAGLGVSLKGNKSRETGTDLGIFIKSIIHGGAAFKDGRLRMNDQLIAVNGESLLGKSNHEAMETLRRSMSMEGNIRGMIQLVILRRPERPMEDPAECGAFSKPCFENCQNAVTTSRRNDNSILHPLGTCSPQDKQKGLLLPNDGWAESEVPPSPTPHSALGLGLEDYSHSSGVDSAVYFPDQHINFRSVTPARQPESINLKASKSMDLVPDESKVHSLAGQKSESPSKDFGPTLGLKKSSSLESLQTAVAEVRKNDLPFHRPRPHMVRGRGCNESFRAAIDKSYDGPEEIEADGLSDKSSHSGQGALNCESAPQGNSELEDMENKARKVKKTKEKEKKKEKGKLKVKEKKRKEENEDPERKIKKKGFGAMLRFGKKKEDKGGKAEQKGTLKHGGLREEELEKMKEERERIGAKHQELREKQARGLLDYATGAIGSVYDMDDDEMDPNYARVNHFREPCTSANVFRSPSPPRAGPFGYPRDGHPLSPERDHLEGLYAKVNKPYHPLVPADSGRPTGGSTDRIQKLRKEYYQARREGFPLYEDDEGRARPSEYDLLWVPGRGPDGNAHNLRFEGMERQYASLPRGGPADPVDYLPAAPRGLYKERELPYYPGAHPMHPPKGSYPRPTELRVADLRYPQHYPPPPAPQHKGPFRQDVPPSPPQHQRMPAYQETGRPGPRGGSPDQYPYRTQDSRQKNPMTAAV
Sequence of UniProt Q9BWT3 (Q9BWT3 whole entry, looked up): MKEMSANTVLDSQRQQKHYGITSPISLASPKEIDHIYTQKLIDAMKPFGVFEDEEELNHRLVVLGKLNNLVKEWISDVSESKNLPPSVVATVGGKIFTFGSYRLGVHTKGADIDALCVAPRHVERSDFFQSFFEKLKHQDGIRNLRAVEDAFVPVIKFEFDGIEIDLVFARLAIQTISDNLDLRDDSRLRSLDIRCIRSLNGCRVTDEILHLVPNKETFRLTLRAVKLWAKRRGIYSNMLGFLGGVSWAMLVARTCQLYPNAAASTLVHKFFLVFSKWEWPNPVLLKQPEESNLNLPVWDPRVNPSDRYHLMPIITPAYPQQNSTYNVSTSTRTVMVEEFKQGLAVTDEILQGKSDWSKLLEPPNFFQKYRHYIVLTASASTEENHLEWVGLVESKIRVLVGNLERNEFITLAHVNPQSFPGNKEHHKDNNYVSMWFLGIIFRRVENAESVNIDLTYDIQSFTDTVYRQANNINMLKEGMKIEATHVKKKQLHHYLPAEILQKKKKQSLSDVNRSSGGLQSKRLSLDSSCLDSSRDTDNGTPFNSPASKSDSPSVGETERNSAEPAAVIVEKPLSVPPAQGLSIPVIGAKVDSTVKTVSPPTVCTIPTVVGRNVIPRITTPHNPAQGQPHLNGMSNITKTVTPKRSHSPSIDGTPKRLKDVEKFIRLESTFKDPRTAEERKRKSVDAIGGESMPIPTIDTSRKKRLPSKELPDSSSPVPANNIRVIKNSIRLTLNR
Sequence of UniProt B2RTY4 (B2RTY4 whole entry, looked up): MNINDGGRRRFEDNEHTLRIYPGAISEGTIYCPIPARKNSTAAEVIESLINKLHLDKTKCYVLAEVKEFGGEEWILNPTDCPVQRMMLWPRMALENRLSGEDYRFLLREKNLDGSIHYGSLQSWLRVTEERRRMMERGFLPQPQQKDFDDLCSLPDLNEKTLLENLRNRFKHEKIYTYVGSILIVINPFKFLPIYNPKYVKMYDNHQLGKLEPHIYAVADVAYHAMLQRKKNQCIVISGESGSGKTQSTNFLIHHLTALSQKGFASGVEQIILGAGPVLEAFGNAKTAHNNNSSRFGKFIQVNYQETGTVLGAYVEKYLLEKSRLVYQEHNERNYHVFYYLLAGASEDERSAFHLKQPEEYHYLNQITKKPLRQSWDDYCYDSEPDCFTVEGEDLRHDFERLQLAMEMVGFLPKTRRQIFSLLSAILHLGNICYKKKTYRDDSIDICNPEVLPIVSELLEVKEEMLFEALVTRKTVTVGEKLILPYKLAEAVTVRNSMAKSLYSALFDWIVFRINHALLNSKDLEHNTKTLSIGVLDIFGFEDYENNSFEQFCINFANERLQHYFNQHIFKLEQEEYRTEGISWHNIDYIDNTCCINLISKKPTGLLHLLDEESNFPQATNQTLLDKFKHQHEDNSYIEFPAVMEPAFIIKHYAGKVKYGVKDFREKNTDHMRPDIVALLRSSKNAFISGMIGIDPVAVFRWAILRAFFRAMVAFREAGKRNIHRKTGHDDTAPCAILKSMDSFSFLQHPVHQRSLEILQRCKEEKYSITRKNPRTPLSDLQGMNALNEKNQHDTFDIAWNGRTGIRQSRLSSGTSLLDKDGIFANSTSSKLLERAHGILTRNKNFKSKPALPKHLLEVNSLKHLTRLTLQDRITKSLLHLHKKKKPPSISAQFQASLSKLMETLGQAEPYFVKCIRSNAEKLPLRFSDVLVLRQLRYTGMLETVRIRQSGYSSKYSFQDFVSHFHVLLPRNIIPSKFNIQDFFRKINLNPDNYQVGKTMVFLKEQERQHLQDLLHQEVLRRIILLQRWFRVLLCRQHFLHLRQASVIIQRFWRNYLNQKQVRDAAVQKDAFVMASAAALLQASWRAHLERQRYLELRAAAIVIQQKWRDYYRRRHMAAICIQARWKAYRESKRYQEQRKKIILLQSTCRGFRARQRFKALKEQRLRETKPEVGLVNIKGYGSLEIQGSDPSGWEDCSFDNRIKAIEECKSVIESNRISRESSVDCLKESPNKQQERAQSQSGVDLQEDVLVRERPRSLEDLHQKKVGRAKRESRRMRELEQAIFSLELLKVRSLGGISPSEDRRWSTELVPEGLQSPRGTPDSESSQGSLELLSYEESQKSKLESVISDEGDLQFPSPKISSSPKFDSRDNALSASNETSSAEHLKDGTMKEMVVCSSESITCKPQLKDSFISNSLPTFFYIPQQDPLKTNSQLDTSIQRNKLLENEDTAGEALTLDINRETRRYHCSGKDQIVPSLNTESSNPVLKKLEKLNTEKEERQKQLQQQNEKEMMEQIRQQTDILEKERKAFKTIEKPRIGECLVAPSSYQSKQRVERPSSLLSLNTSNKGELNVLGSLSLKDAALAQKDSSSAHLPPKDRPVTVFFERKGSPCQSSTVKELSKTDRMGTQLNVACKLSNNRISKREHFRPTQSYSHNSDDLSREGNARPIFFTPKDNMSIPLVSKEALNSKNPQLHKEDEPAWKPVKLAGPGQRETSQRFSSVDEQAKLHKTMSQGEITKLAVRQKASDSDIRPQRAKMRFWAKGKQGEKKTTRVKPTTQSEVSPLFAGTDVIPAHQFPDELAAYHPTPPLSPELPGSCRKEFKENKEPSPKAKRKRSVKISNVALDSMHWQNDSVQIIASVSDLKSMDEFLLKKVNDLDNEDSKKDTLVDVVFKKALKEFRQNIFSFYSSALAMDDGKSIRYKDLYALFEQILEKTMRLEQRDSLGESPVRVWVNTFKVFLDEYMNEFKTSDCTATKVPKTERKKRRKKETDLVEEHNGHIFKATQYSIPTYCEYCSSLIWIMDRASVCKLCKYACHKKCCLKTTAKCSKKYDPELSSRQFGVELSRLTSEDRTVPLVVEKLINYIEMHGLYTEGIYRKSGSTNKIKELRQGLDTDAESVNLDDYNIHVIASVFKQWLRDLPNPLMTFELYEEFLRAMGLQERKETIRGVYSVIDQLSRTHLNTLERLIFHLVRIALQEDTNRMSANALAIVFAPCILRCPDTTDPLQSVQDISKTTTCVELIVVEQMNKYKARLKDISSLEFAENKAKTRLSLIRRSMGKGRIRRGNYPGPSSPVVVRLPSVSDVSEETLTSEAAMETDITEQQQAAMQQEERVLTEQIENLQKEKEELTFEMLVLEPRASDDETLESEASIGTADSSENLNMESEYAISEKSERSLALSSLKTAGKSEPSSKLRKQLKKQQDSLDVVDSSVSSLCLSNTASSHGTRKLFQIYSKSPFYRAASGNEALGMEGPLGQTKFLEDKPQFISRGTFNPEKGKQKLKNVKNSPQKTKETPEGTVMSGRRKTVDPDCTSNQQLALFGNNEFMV
Sequence of UniProt P84157 (P84157 whole entry, looked up): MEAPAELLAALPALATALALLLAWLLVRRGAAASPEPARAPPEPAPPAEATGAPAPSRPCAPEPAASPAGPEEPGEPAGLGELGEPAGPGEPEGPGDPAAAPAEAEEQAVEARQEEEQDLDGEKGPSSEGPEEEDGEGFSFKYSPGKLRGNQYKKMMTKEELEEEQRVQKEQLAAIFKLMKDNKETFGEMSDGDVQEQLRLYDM
Sequence of UniProt P03928 (P03928 whole entry, looked up): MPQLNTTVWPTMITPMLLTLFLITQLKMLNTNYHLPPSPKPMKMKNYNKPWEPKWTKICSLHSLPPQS

Target	log2 fold change [1]	log2 fold change (vemurafenib)	log2 fold change [2]	log2 fold change (barasertib)	log2 fold change (volasertib)	log2 fold change [3]	log2 fold change [4]	log2 fold change (sotrastaurin)	log2 fold change [5]	log2 fold change (saracatinib)
ORC1 (UniProt Q13415)	0.185	–	–	–	–	–	–	–	–	–
MYLK (UniProt Q15746)	-0.675 (active)	-0.254	-0.022	-0.097	-0.053	-0.169	0.014	-0.084	–	–
NUMB isoform 2 (UniProt P49757)	–	–	–	–	–	–	–	–	-0.146	-0.04
NAA16 (UniProt Q6N069)	-0.049	0.902 (active)	-0.048	0.246	-0.078	–	–	–	0.057	-0.012
ORC3 (UniProt Q9UBD5)	–	–	-0.16	–	0.003	0.185	-0.06	–	–	–
MXRA7 (UniProt P84157)	-0.006	-0.134	0.094	–	0.054	-0.182	0.167	-0.064	0.049	0.02
NR2F2 (UniProt P24468)	–	–	-0.081	0.01	-0.146	0.005	-0.216	0.013	-0.028	0.014
NTMT1 (UniProt S4R338)	–	–	0.043	–	-0.002	–	–	–	–	–
NRIP1 (UniProt P48552)	–	–	0.024	0.076	-0.055	-0.651 (active)	0.17	-0.074	-0.124	-0.071
P2RY1 (UniProt P47900)	0.006	–	-0.08	0.034	-0.111	0.057	0.093	–	0.022	0.015
MT-ATP8 (UniProt P03928)	0.063	0.033	-0.036	0.057	0.015	0.711 (active)	-0.144	-0.084	0.128	–
NSUN7 (UniProt Q8NE18)	-0.016	-0.098	-0.046	-0.084	0.077	-0.039	-0.032	0.017	-0.049	–
NAA35 (UniProt Q5VZE5)	0.05	0	0.015	-0.01	-0.026	0.179	-0.035	0.006	0.001	0.026
PARD3B (UniProt Q8TEW8)	–	–	–	–	–	1.46	-0.046	–	–	-0.002
MYO9A isoform 4 (UniProt B2RTY4)	–	0.248 (active)	0.023	0.053	-0.028	-0.021	0.002	0.093	-0.019	-0.068
MVB12A (UniProt Q96EY5)	0.094	-0.017	0.005	-0.04	-0.001	0.009	-0.001	0.01	0.03	0.015
NFAT5 isoform 4 (UniProt O94916)	–	–	–	-0.039	–	–	–	0	–	–
MYH6 (UniProt P13533)	0.215	–	-0.081	0.006	0.084	–	–	-0.017	-0.137	–
NUB1 isoform 2 (UniProt Q9Y5A7)	–	–	–	–	–	–	–	-0.003	–	–
PAPOLG (UniProt Q9BWT3)	-0.04	-0.176	–	–	–	-0.013	-0.049	0.031	-0.02	-0.235
NFATC4 isoform 2 (UniProt Q14934)	-0.05	0.081	-0.013	0.059	-0.004	0.053	0.068	0.026	–	0.044
NPLOC4 (UniProt I3L3I1)	0.104	–	–	0.125	–	–	–	-0.108	–	0.152
